# Measured values taken from PubChem BioAssay (Tox21).
# Several values for one entry are separate records, joined by “and”; a condition that tells them apart may be missing. Identical values can stand only once. Values without a mark were called inactive. Inconclusive results are not listed. Where a call stands in place of a potency, no number is given. Activity calls are given as the source filed them. Unless noted, calls come from the whole dose curve; as a rule, active = well fitted curve in the direction sought with a large enough effect in the repeat runs; inconclusive = weak or mixed curves; inactive = no such curve, though single readings can be large; an effect the other way counts as inactive or inconclusive.
# Tests used:
# [1] = target: Thyrotropin receptor (Homo sapiens) (UniProt P16473); assay: qHTS assay to identify small molecule antagonists of the thyroid stimulating hormone receptor (TSHR) signaling pathway (AID 1259385; calls by dose curve; note: nearly all actives have a fitted effect of over 20% in size)
# Thyrotropin receptor (Homo sapiens), sequence (P16473 whole entry, looked up): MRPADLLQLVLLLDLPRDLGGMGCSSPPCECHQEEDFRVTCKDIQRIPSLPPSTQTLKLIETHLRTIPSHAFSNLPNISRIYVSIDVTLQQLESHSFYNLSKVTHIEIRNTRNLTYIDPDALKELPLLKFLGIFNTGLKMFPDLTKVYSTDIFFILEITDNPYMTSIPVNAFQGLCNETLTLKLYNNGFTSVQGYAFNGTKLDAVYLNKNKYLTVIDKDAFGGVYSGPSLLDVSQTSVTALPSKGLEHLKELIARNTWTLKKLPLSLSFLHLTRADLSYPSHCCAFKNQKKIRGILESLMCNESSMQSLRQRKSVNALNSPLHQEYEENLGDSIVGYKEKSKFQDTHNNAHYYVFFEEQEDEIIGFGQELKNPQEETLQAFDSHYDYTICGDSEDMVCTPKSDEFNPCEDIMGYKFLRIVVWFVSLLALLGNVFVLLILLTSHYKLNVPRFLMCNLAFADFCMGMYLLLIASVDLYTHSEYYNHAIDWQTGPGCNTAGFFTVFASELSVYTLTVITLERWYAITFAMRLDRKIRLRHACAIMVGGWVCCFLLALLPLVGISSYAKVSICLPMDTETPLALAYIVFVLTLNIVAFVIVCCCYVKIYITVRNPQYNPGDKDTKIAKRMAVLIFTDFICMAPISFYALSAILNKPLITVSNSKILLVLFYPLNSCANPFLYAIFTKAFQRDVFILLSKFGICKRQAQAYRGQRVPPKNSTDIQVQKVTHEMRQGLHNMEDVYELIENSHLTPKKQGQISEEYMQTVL
# In short: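 TSHR-HEK293 cells (800/well) plated 18 h, then compounds with Ro20-1724 and TSH at 1.5 ng/mL final, 30 min at room temperature. cAMP quantified by HTRF (cAMP-d2/anti-cAMP-cryptate, 1 h); 15 concentrations in triplicate.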
# [2] = qHTS assay to identify small molecule agonists of the estrogen receptor alpha (ER-alpha) signaling pathway in the presence of an antagonist - cell viability counter screen (AID 1259386);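 note: series mostly up to about 92 µM; cells exposed to compounds for 22 h at 37 °C before the viability read; nearly all actives have a fitted effect of over 30% in size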
# In short: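 The test measures whether compounds kill ER-alpha reporter cells (VM7Luc4E2) under antagonist co-treatment (ICI-182,780, 10.0nM). Fluorescence from CellTiter-Fluor is read after a 22hr exposure.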
# [3] = target: Progesterone receptor (Homo sapiens) (UniProt P06401); assay: qHTS assay to identify small molecule agonists of the progesterone receptor (PR) signaling pathway (AID 1346784; calls by dose curve; note: nearly all actives have a fitted effect of over 30% in size)
# Progesterone receptor (Homo sapiens), sequence (P06401 whole entry, looked up): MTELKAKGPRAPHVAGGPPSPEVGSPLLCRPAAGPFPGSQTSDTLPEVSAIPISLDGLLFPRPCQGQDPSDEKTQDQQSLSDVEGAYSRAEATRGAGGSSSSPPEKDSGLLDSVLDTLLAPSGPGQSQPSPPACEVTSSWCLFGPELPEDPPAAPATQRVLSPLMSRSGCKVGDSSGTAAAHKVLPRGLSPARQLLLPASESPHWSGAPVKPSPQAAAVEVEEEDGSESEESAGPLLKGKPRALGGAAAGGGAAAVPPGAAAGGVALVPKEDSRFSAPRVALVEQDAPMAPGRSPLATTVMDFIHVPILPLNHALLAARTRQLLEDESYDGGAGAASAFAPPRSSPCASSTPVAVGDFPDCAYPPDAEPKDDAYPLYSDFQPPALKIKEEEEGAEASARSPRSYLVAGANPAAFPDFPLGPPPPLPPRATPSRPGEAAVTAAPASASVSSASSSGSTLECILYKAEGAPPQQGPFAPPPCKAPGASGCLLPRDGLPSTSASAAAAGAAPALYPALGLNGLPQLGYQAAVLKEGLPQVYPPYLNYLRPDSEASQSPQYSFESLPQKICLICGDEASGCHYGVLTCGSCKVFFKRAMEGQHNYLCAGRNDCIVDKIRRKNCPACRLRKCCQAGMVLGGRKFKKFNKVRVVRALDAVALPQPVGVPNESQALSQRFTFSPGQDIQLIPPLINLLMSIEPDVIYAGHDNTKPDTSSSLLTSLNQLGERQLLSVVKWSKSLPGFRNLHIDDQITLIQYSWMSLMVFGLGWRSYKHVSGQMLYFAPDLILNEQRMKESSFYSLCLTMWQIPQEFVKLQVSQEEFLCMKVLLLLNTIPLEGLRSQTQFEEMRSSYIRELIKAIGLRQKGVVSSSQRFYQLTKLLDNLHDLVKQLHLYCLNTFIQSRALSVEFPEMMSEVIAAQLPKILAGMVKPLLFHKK
# In short: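 PR-UAS-bla HEK 293T cells carrying a UAS-driven beta-lactamase reporter were seeded in medium with 2% charcoal-stripped FBS, preincubated 6 hr at 37C, then exposed to compounds in DMSO for 16 hr; agonism was read by LiveBLAzer B/G FRET fluorescence.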
# [4] = qHTS assay to identify small molecule agonists of the progesterone receptor (PR) signaling pathway - cell viability counter screen (AID 1346799; calls by dose curve; note: nearly all actives have a fitted effect of over 45% in size)
# In short: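 PR-UAS-bla HEK293T cells, 3,000 per well in medium with 2% charcoal-stripped FBS, were preincubated 6 hr at 37C, then exposed to compounds for 16 hr; viability was read as CellTiter-Glo luminescence after 30 min at room temperature.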
# [5] = qHTS assay to identify small molecule agonists of the TGF-beta/Smad signaling pathway (AID 1346859; active = well fitted activation curve with a large enough effect in the signal ratio in the repeat runs, not every such curve was filed as active; the % refers to the signal ratio; note: series mostly up to about 77 µM)
# In short: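 HEK 293T cells stably carrying a beta-lactamase reporter driven by the Smad binding element were seeded overnight, exposed to DMSO-dissolved compounds for 5 hr at 37 C, 5% CO2, then loaded with FRET substrate for 2 hr at room temperature.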
# [6] = target: Thyrotropin-releasing hormone receptor (Homo sapiens) (UniProt P34981); assay: qHTS assay to identify small molecule antagonists of the thyrotropin-releasing hormone receptor (TRHR) signaling pathway (AID 1346877; active = well fitted inhibition curve with a large enough effect in the repeat runs, not every such curve was filed as active; note: series mostly up to about 51 µM)
# Thyrotropin-releasing hormone receptor (Homo sapiens), sequence (P34981 whole entry, looked up): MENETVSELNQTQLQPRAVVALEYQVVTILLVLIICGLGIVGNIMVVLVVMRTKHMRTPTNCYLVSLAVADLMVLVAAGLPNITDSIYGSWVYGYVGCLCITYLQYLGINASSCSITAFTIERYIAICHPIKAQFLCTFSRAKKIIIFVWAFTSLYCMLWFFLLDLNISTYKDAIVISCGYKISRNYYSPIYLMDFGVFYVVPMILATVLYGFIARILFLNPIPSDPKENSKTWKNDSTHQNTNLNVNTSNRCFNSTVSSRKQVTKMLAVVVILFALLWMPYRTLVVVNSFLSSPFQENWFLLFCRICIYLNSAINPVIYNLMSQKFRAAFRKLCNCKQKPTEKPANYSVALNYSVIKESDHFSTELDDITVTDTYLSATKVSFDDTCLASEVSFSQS
# In short: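 Overnight-plated (18 h, 37 °C) HEK293 cells expressing TRHR were dye-loaded 2 h, treated with compound, then stimulated with TRH at 1 nM final. Fluorescence intensity was captured every second for 3 min.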
# [7] = target: Thyrotropin-releasing hormone receptor (Homo sapiens) (UniProt P34981); assay: qHTS assay to identify small molecule agonists of the thyrotropin-releasing hormone receptor (TRHR) signaling pathway (AID 1346891; calls by dose curve; note: series mostly up to about 58 µM)
# In short: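 TRHR-expressing HEK293 cells were plated 18 h at 37 °C/5% CO2, loaded with calcium dye 2 h at 37 °C, then given compound in DMSO; fluorescence was read kinetically for 3 min at 1 s intervals.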
# [8] = Human pregnane X receptor (PXR) small molecule agonists, qHTS cell viability counter screen (AID 1346977); note: nearly all actives have a fitted effect of over 50% in size
# In short: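 PXR-Luc HepG2 cells in medium with 5% charcoal-stripped FBS were pre-incubated 5hr, then exposed to compounds for 24hr at 37C. Viability was read in the same wells by CellTiter-Fluor fluorescence, reagent added after 23hr with a 1hr incubation.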
# [9] = Caspase-3/7 induction in CHO-K1 cells by small molecules, qHTS cell viability counter screen (AID 1346979); note: nearly all actives have a fitted effect of over 35% in size
# In short: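 Wild-type CHO-K1 cells were seeded at 1,500 per well, rested 5hr at 37 C, then exposed to compounds in DMSO. After 16hr, CellTiter-Fluor reagent was added and fluorescence read 1hr later as the viability measure.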
# [10] = Caspase-3/7 induction in CHO-K1 cells by small molecules, qHTS assay (AID 1346980); note: nearly all actives have a fitted effect of over 15% in size
# In short: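 Wild-type CHO-K1 cells exposed to compounds for 17hr at 37 C, 5% CO2. Caspase-3/7 activity then measured by Caspase-Glo 3/7 luminescence after 30min at room temperature.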
# [11] = Caspase-3/7 induction in HepG2 cells by small molecules, qHTS cell viability counter screen (AID 1346981); note: series mostly up to about 92 µM; nearly all actives have a fitted effect of over 30% in size
# In short: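 Treatment of HepG2 cells with DMSO-delivered compounds ran 16 hr at 37 C following a 5-hr pre-incubation of 2,000 cells/well. CellTiter-Fluor fluorescence, read after 1 hr, served as the viability measure in a qHTS format.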
# [12] = target: Nuclear receptor subfamily 1 group I member 2 (Homo sapiens) (UniProt O75469); assay: Human pregnane X receptor (PXR) small molecule agonists, qHTS assay (AID 1346982); note: nearly all actives have a fitted effect of over 35% in size; note: potency is the fitted concentration of half-maximal effect
# Nuclear receptor subfamily 1 group I member 2 (Homo sapiens), sequence (O75469 whole entry, looked up): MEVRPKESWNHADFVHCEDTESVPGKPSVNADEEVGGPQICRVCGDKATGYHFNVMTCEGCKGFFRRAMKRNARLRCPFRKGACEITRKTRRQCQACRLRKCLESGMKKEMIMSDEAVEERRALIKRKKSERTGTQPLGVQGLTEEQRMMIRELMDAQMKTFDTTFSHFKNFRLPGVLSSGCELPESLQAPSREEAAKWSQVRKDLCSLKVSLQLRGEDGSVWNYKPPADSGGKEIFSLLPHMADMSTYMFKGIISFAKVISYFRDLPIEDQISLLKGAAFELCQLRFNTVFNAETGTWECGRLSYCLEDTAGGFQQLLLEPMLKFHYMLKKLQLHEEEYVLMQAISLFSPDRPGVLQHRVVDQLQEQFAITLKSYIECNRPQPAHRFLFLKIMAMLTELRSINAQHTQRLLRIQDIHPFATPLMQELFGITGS
# In short: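 Stable HepG2 line reporting PXR-mediated CYP3A4 expression via luciferase. Treatment: 24 hr with compounds in DMSO at 37 C. Detection: ONE-Glo luminescence.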
# [13] = Caspase-3/7 induction in HepG2 cells by small molecules, qHTS assay (AID 1346978); note: nearly all actives have a fitted effect of over 15% in size
# In short: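 Wild-type HepG2 cells, 2,000/well, settled 5 hr at 37 C and 5% CO2, then compound-treated for 17 hr; caspase-3/7 activity read by luminescent Caspase-Glo 3/7 after 30 min at room temperature.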
# [14] = target: Nuclear receptor subfamily 1 group I member 2 (Rattus norvegicus) (UniProt Q9R1A7); assay: Rat pregnane X receptor (rPXR) activation by small molecules, qHTS assay (AID 1346983); settings: rPXR luciferase reporter cells, One-Glo luminescence, 24 h; active compounds read high; note: nearly all actives have a fitted effect of over 20% in size
# Nuclear receptor subfamily 1 group I member 2 (Rattus norvegicus), sequence (Q9R1A7 whole entry, looked up): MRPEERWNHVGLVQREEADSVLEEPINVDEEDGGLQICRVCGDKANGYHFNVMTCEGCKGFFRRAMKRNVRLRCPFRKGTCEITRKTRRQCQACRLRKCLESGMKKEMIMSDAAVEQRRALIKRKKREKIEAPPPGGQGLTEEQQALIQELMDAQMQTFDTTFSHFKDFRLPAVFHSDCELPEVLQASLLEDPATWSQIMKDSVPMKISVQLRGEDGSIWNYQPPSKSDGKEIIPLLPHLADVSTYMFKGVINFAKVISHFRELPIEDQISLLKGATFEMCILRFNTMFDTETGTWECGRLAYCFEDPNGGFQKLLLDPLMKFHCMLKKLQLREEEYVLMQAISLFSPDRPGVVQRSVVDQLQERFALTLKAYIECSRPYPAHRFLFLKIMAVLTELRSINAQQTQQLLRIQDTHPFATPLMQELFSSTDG
# In short: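 Cell-based rPXR activation assay: rPXR cells, 2,000 per well, rested 5hr at 37 C, then exposed to compounds in DMSO for 24 hr at 37 C. Luciferase activity read by One-Glo luminescence after 30 min at room temperature.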
# [15] = target: Nuclear receptor subfamily 1 group I member 2 (Homo sapiens) (UniProt O75469); assay: CYP3A4 induction through human pregnane X receptor (PXR) by small molecules, qHTS assay (AID 1346984); note: nearly all actives have a fitted effect of over 40% in size
# In short: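 After 24 h at 37C with compound, DPX-2 cells (HepG2, co-transfected PXR response element and CYP3A4 promoter-luciferase) got 3uM final P450-Glo Luciferin-IPA for 3 h; One-Glo luminescence followed.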
# [16] = target: Nuclear receptor subfamily 1 group I member 2 (Homo sapiens) (UniProt O75469); assay: Human pregnane X receptor (PXR) activation by small molecules, qHTS assay (AID 1346985); note: nearly all actives have a fitted effect of over 40% in size
# In short: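 DPX-2 cells (HepG2 co-transfected with a PXR response element and a CYP3A4-promoter luciferase construct) were seeded at 2,000 per well, rested 5 hr at 37C, then exposed to DMSO-dissolved compounds for 24 hr. Activation was read as luciferase luminescence.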
# [17] = target: Progesterone receptor (Homo sapiens) (UniProt P06401); assay: qHTS assay to identify small molecule antagonists of the progesterone receptor (PR) signaling pathway (AID 1346795; active = well fitted inhibition curve with a large enough effect in the signal ratio in the repeat runs, not every such curve was filed as active; the % refers to the signal ratio)
# In short: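 PR-UAS-bla HEK293T cells carrying a UAS-driven beta-lactamase reporter were plated in medium with 2% charcoal-stripped FBS and rested 6 hr at 37C. Compounds were added with 1 nM R5020 (final) for 16 hr, then FRET substrate loaded 2 hr at room temperature.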
# [18] = qHTS assay to identify small molecule antagonists of the progesterone receptor (PR) signaling pathway - cell viability counter screen (AID 1346798); note: series mostly up to about 92 µM; nearly all actives have a fitted effect of over 50% in size
# In short: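 PR-UAS-bla HEK293T cells in medium with 2% charcoal-stripped FBS were treated with compounds plus R5020 for 16 hr at 37C. Cell viability was then read by CellTiter-Glo luminescence after 30 min at room temperature in the same wells.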
# [19] = qHTS assay to identify small molecule antagonists of the TGF-beta/Smad signaling pathway - cell viability counter screen (AID 1346824); note: nearly all actives have a fitted effect of over 50% in size
# In short: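 SBE-bla HEK 293T cells, incubated overnight, then compound plus 0.25 ng/mL TGF-beta1 (stock added) for 5 hr at 37 C. Viability was read in the same wells by CellTiter-Glo luminescence after 30 min at room temperature.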
# [20] = qHTS assay to identify small molecule agonists of the TGF-beta/Smad signaling pathway - cell viability counter screen (AID 1346829); note: top concentration of the series differs between compounds; nearly all actives have a fitted effect of over 45% in size
# In short: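 Cytotoxicity counter screen: CellTiter-Glo luminescence (30 min, room temperature) measured in the SBE-bla HEK 293T reporter wells after 5 hr compound treatment at 37 C and the 2 hr substrate step.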
SMILES,outcome [1],Potency [2],Potency [3],outcome [4],outcome [5],outcome [6],outcome [7],Potency [8],Potency [9],outcome [10],Potency [11],Potency [12],Potency [13],max activation [14],Potency [15],outcome [16],Potency [17],outcome [18],outcome [19],outcome [20]
CCCCOC(=O)c1ccc(N)cc1,inactive,inactive,inactive,inactive,inactive,inactive,inactive,inactive,inactive,inactive,inactive,53.8 µM (active) and 23.7 µM (active),,,,,,,,
CCOC(=O)c1ccc(N)cc1,inactive,inactive,inactive,inactive,inactive,inactive,inactive,inactive,inactive,inactive,inactive,inactive,inactive,-0.927%,inactive,inactive,,,,
CC(O)CC(C)(C)O (stereo not drawn),,inactive,inactive,inactive,inactive,inactive,inactive,inactive,inactive,inactive,inactive,inactive,,,,,inactive,inactive,inactive,inactive
CCO[Si](CCC#N)(OCC)OCC,,inactive,inactive,inactive,,inactive,inactive,inactive,inactive,inactive,inactive,inactive,inactive,,,,inactive,inactive,,inactive
O=c1[nH]cnc2[nH]ncc12,,inactive,inactive,inactive,inactive,,,inactive,inactive,inactive,inactive,inactive,inactive,,,,inactive,inactive,inactive,inactive
CCCCCCCCCCCC(=O)OC,inactive,inactive,inactive,inactive,,inactive,inactive,inactive,inactive,inactive,inactive,inactive,,,,,inactive,,inactive,
COc1ccc(CCC(C)=O)cc1,inactive,inactive,inactive,inactive,,inactive,inactive,inactive,inactive,inactive,inactive,inactive,inactive,,,,inactive,,,inactive
